From PubChem BioAssay (Tox21) come the findings set out here.

A number with no mark means an inactive call. Inconclusive results are not listed. Calls of active or inactive are those of the source. Unless noted, calls follow the shape of the dose curve; as a rule, active = well fitted curve in the direction sought with a large enough effect in the repeat runs; inconclusive = weak or mixed curves; inactive = no such curve, though single readings can be large; an effect the other way counts as inactive or inconclusive.

The nature of test [1]: qHTS assay to test for compound auto fluorescence at 535 nm (green) in HEK293 cells (AID 720680).
Test [2] can be described thus: qHTS assay to test for compound auto fluorescence at 460 nm (blue) in HEK293 cell free culture (AID 720681). The essentials: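 Compounds were added to cell-free DMEM with 10% FBS and fluorescence read directly. The blue channel used 405 nm excitation and 460 nm emission, with triamterene as the reference fluorophore.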
Test [3] can be described thus: qHTS assay to test for compound auto fluorescence at 535 nm (green) in HEK293 cell free culture (AID 720682). The essentials: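 Green-channel intensity (Ex/Em 485/535 nm) was recorded from compound-treated wells containing only DMEM with 10% FBS. Fluorescein provided the equivalency standard.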
The nature of test [4]: qHTS assay to test for compound auto fluorescence at 590 nm (red) in HEK293 cell free culture (AID 720683). The essentials:
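Cell-free wells of DMEM with 10% FBS received compound, and intrinsic fluorescence was read at excitation/emission 540/590 nm. Values expressed as equivalence to Rose Bengal sodium.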

Test [5] in a line: qHTS assay to test for compound auto fluorescence at 590 nm (red) in HepG2 cell free culture (AID 720684). The essentials: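 Compounds are added to culture medium (MEM, 10% FBS) lacking cells, then fluorescence is read at excitation 540 nm, emission 590 nm, with Rose Bengal sodium as the equivalency standard.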
Test [6] can be described thus: qHTS assay to test for compound auto fluorescence at 460 nm (blue) in HepG2 cell free culture (AID 720685). The essentials: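 Compound (23 nL) or DMSO pinned into cell-free MEM with 10% FBS; blue fluorescence read at 405/460 nm excitation/emission, expressed as auto-fluorescence equivalency to triamterene.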
A short description of test [7]: qHTS assay to test for compound auto fluorescence at 535 nm (green) in HepG2 cell free culture (AID 720686).
The nature of test [8]: qHTS assay to test for compound auto fluorescence at 460 nm (blue) in HepG2 cells (AID 720687). The gist of the method: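 HepG2 cells in MEM with 10% FBS, attached overnight at 37 C, were exposed to compound or DMSO for 1 hr at 37 C, 5% CO2. Blue fluorescence was read at 405/460 nm, with triamterene as reference fluorophore.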
Test [9] deals with Glucocorticoid receptor (Homo sapiens) (UniProt P04150). Briefly: qHTS assay to identify small molecule agonists of the glucocorticoid receptor (GR) signaling pathway (AID 720691; active = well fitted activation curve with a large enough effect in the signal ratio in the repeat runs, not every such curve was filed as active; the % refers to the signal ratio). The essentials:
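Fluorescence intensity from LiveBLAzer B/G FRET substrate (2 h, room temperature) reports beta-lactamase expression driven by the glucocorticoid response element in GR-bla HeLa cells after 18 h compound exposure at 37 C.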

Test [10] has the same target. Briefly: qHTS assay to identify small molecule antagonists of the glucocorticoid receptor (GR) signaling pathway (AID 720692; active = well fitted inhibition curve with a large enough effect in the signal ratio in the repeat runs, not every such curve was filed as active; the % refers to the signal ratio). The gist of the method:
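HeLa GR-bla cells; cmpd + dex 5 nM final, 18 h 37 C; LiveBLAzer B/G FRET substrate 2 h RT; fluorescence intensity read. Antagonist mode, qHTS.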

Test [11] in a line: qHTS assay to identify small molecule antagonists of the glucocorticoid receptor (GR) signaling pathway - cell viability counter screen (AID 720693). Also: nearly all actives have a fitted effect of over 55% in size.
The nature of test [12]: qHTS assay for identifying genotoxic compounds that show differential cytotoxicity against isogenic chicken DT40 cell lines with known DNA damage response pathways - wild type cell line (AID 743012). Also: nearly all actives have a fitted effect of over 60% in size. Also: potency is read from the fitted curve at half-maximal effect. The gist of the method:
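Wild type DT40, 300 cells/well, ~0.5 h settle at 37 C/5% CO2; compounds in DMSO added by pintool; 40 h at 37 C/5% CO2; CellTiter-Glo, 30 min RT; luminescence.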

Test [13] in a line: qHTS assay for identifying genotoxic compounds that show differential cytotoxicity against isogenic chicken DT40 cell lines with known DNA damage response pathways - Rad54/Ku70 mutant cell line (AID 743015). Also: nearly all actives have a fitted effect of over 60% in size. Also: potency is read from the fitted curve at half-maximal effect.
Test [14] is described as follows: qHTS assay to identify small molecule antagonists of the androgen receptor (AR) signaling pathway - cell viability counter screen (AID 743033; also: nearly all actives have a fitted effect of over 45% in size).
Test [15] can be described thus: qHTS assay for identifying genotoxic compounds that show differential cytotoxicity against isogenic chicken DT40 cell lines with known DNA damage response pathways - Rev3 mutant cell line (AID 743014). Also: nearly all actives have a fitted effect of over 55% in size. Also: potency is read from the fitted curve at half-maximal effect.
Test [16] in a line: qHTS assay to identify small molecule antagonists of the androgen receptor (AR) signaling pathway using the MDA cell line - cell viability counter screen (AID 743041; also: nearly all actives have a fitted effect of over 45% in size). The essentials: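 Same-well cytotoxicity was assessed by CellTiter-Fluor in MDA-kb2 AR-luc cells after 16 h of compound treatment under R1881 agonism.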
Test [17] deals with Androgen receptor (Homo sapiens) (UniProt P10275). Briefly: qHTS assay to identify small molecule antagonists of the androgen receptor (AR) signaling pathway (AID 743035; active = well fitted inhibition curve with a large enough effect in the signal ratio in the repeat runs, not every such curve was filed as active; the % refers to the signal ratio; also: potency is read from the fitted curve at half-maximal effect). The gist of the method: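 Fluorescence from a beta-lactamase FRET substrate (LiveBLAzer B/G, 2 h, room temperature) measured inhibition of R1881-stimulated signaling in GeneBLAzer AR-UAS-bla HEK293 cells exposed to compound for 16 h at 37C.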
Androgen receptor (Homo sapiens), sequence (P10275 whole entry, looked up): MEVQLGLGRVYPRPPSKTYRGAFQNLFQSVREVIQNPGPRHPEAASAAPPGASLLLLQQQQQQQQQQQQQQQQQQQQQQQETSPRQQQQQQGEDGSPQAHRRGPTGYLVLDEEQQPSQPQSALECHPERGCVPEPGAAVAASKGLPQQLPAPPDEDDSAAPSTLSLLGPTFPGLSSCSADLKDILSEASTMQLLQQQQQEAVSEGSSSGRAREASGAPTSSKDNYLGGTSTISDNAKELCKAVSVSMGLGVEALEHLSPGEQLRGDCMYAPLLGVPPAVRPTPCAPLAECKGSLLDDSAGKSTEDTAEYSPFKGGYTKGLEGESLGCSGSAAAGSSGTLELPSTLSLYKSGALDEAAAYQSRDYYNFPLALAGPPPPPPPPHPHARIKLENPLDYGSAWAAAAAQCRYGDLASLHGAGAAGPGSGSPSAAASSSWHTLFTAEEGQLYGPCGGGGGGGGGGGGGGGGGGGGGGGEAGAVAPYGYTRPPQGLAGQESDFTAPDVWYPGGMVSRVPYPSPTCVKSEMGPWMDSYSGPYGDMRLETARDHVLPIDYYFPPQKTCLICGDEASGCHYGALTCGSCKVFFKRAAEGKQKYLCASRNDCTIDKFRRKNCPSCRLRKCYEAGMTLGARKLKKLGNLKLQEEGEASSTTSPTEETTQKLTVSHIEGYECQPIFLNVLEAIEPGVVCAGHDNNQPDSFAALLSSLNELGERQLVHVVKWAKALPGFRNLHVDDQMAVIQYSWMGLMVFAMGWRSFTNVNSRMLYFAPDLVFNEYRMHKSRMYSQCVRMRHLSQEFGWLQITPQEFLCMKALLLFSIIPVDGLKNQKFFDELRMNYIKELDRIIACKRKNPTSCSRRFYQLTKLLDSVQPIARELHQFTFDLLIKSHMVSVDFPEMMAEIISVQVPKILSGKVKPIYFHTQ

Test [18] has the same target. Briefly: qHTS assay to identify small molecule agonists of the androgen receptor (AR) signaling pathway (AID 743036; active = well fitted activation curve with a large enough effect in the signal ratio in the repeat runs, with a control signal flat, not every such curve was filed as active; the % refers to the signal ratio). The gist of the method:
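Cell-based FRET reporter assay: HEK293 line with a UAS-beta-lactamase construct, compounds added in DMSO, 16 h exposure at 37C, then 2 h substrate step at room temperature and fluorescence intensity read.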

The target is the same in test [19]. Briefly: qHTS assay to identify small molecule agonists of the androgen receptor (AR) signaling pathway using the MDA cell line (AID 743040; also: nearly all actives have a fitted effect of over 20% in size). The gist of the method: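 Human breast carcinoma MDA-kb2 reporter cells (MMTV-luc, AR/GR elements) were treated for 16 h at 37C in 0% CO2 following a 5 h settling period. Signal was quantified by ONE-Glo luminescence.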

The target is the same in test [20]. Briefly: qHTS assay to identify small molecule antagonists of the androgen receptor (AR) signaling pathway using the MDA cell line (AID 743042; also: nearly all actives have a fitted effect of over 55% in size; also: potency is read from the fitted curve at half-maximal effect). The essentials: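 MDA-kb2 breast carcinoma cells carrying MMTV-luciferase (AR/GR responsive) were co-treated with compounds and the agonist R1881 for 16 h at 37C. Inhibition read as ONE-Glo luminescence; CellTiter-Fluor fluorescence measured in parallel for cytotoxicity.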
% is scaled to controls: 0 for no effect and ±100 for the full control effect.

Glucocorticoid receptor (Homo sapiens), sequence (P04150 whole entry, looked up): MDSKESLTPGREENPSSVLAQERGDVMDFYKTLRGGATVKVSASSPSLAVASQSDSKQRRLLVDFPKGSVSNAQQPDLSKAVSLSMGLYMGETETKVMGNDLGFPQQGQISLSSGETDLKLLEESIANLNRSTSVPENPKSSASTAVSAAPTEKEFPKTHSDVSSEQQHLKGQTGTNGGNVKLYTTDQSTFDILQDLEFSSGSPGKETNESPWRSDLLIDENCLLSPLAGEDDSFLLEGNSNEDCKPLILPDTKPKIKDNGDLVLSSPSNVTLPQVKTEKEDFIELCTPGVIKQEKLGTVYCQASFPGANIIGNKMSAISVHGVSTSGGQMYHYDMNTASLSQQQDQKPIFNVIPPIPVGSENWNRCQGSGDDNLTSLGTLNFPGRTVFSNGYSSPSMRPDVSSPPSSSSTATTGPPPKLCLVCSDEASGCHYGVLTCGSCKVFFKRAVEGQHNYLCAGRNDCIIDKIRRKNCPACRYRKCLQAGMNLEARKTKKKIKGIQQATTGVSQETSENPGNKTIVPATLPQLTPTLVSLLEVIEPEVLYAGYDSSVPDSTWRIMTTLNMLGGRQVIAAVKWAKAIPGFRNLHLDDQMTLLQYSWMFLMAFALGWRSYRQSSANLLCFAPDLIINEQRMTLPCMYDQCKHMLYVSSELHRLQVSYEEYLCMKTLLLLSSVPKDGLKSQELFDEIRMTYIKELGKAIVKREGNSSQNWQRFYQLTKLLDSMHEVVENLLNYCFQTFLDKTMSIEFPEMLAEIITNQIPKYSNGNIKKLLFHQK

With `O=C1c2ccccc2C(=O)c2cc(S(=O)(=O)O)ccc21`, the molecule was called inactive in test [1], in test [2], in test [3], in [4], in test [5] and in [6]. Moreover, the result in test [7], in test [8], in test [10] and in [11] was inactive. The Potency entry in test [9], in [12], in test [13] and in test [14] was “inactive” in each case.
In the case of `CCCCNc1ccc(C(=O)OCCN(C)C)cc1`, the fluorescence, % of fluorescein in [1] is -0.108% [at 18.6 µM]. Further, the fluorescence, % of fluorescent control is 0.0181% [at 18.6 µM] in test [2], -0.282% [at 18.6 µM] in [4], 0.0923% [at 18.6 µM] in test [6] and 0.0537% [at 18.6 µM] in test [8]. Moreover, the activity change in test [3] was -0.0203% [at 18.6 µM]. In addition, in test [5], the fluorescence, % of Rose Bengal is 0.315% [at 18.6 µM]. For the same molecule, in test [7], the fluorescence, % of fluorescein control is -0.0132% [at 18.6 µM]. For the same molecule, the Potency entry in test [9], in [14] and in [16] was “inactive” in each case. For the same molecule, the outcome in test [10] and in test [11] was inactive. Besides, the Potency in [12] was 5.07 µM (active); in test [15], 2.85 µM (active); in [13], 5.07 µM (active).
For `O=C(Nc1ccc(Cl)c(Cl)c1)C1CC1`, the call in test [1], in test [2], in [3], in [4], in test [5] and in test [6] was inactive. Moreover, the molecule was classed as inactive in test [7], in [8], in test [10], in [11], in [18] and in [19]. Further, the Potency result in test [9] and in test [14] was “inactive” each time. Further, the Potency in [12] was 29.8 µM (active); in [15], 26.6 µM (active); in test [13], 29.8 µM (active); in test [17] it was 19 µM (active); in test [20], 29.8 µM (active).
For `C[C@@H](Oc1ccc(CNC(=O)c2cccnc2Oc2ccc3c(c2)OCO3)c(F)c1)C(=O)O`, the molecule was called inactive in test [1], in [2], in test [3], in test [4], in [5] and in test [6]. In addition, the call in test [7], in [8], in test [10] and in [11] was inactive. In addition, the Potency entry in test [9], in test [12], in test [15], in test [13], in test [14] and in test [16] was “inactive” in each case.
Consider `O=C(CS(=O)Cc1ccco1)NC/C=C\COc1cc(CN2CCCCC2)ccn1` (stereo unspecified), for which the call in [1], in test [2], in test [3], in test [4], in test [5] and in test [6] was inactive. Moreover, the molecule was called inactive in [7], in [8], in test [10] and in test [11]. For the same molecule, the Potency result in test [9], in [12], in test [15], in test [13] and in [14] was “inactive” each time.
`C=CCCCCCCCCCCCC`: the outcome in [1], in test [2], in test [3], in test [4], in test [5] and in test [6] was inactive. Also, the molecule was called inactive in [7], in test [8], in [10] and in test [19]. Moreover, the Potency entry in test [9], in test [12], in test [15], in test [13], in test [14] and in [17] was “inactive” each time. Besides, the Potency result in test [16] and in [20] was “inactive” in each case.
Turning to `CN1CCN(CC(=O)N2c3ccccc3C(=O)Nc3cccnc32)CC1`, the molecule was classed as inactive in [1], in [2], in test [3], in [4], in test [5] and in test [6]. Moreover, the outcome in [7], in [8] and in test [11] was inactive. Besides, the Potency result in test [9], in test [12], in [15] and in test [13] was “inactive” in each case.
On to `COc1ccc2c(c1)C(=O)N(CCc1ccc(S(=O)(=O)NC(=O)NC3CCCCC3)cc1)C(=O)C2(C)C`, for which, in test [1], the fluorescence, % of fluorescein is 0.0317% [at 18.6 µM]. Also, the fluorescence, % of fluorescent control is 0.0227% [at 18.6 µM] in [2], -0.0169% [at 18.6 µM] in [4], -0.0823% [at 18.6 µM] in [6] and -0.0057% [at 18.6 µM] in test [8]. For the same molecule, the activity change in test [3] was 0.0882% [at 18.6 µM]. Also, the fluorescence, % of Rose Bengal in [5] is -0.0384% [at 18.6 µM]. Besides, the fluorescence, % of fluorescein control in test [7] is -0.167% [at 18.6 µM]. Besides, the Potency result in test [9], in [12], in [15], in test [13], in [14] and in test [17] was “inactive” throughout. In addition, the Potency result in test [16] and in test [20] was “inactive” each time. In addition, the call in test [10], in [11], in test [18] and in test [19] was inactive.
